TDP1 cell CPT: qHTS for Inhibitors of human tyrosyl-DNA phosphodiesterase 1 (TDP1): qHTS in cells in presence of CPT; chicken DT40 Tdp1-/-;hTDP1 cells + 20 nM CPT, ATP luminescence, 48 h; Potency, µM (doses to about 46.2 µM), most hits filed as inhibitors; actives 12% (n = 420,000); AID 686979, 2013; further: nearly all actives have a fitted effect of over 55% in size
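Chicken DT40 Tdp1-/- cells stably complemented with human TDP1 were seeded at 400 cells/well in medium containing 20 nM camptothecin, exposed to pin-transferred compounds, and grown at 37 °C for at least 48 hr. Viability was read as ATP luminescence.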
VP16 counter: VP16 counterscreen qHTS for inhibitors of ROR gamma transcriptional activity | Drosophila S2 Gal4-VP16 UAS-luciferase, luminescence, 20 h | Potency, µM (series often up to 53.6 µM), usual class: inhibitors | actives 3.5% (n = 310,000) | AID 2546, 2010;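 further: Gal4-VP16 expression switched on by copper sulfate through the metallothionein promoter; nearly all actives have a fitted effect of over 50% in size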
TDP1 cell noCPT: qHTS for Inhibitors of human tyrosyl-DNA phosphodiesterase 1 (TDP1): qHTS in cells in absence of CPT | DT40 Tdp1-/- hTDP1 cells, no CPT, ATP luminescence, 48 h | Potency, µM (titrated, usually from 46.2 µM), actives largely listed as inhibitors | actives 15% (n = 420,000) | AID 686978, 2013; further: nearly all actives have a fitted effect of over 55% in size
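Growth of hTDP1-complemented DT40 Tdp1-knockout cells is measured by ATP luminescence after at least 48 hr compound exposure at 37 °C, with DMSO substituting for the 20 nM CPT used in the parallel screen.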
ALOX12 inh: Primary qHTS assay for inhibitors of human arachidonate 12S-lipoxygenase (ALOX12): Round 2; actives 1.1% (n = 580,000); Polyunsaturated fatty acid lipoxygenase ALOX12 (Homo sapiens), P18054; purified 12hLO, xylenol orange hydroperoxide absorbance; Potency, µM (top dose mostly 108 µM), hits mostly inhibitors; AID 1671190, 2021
Target sequence (P18054 whole entry, looked up): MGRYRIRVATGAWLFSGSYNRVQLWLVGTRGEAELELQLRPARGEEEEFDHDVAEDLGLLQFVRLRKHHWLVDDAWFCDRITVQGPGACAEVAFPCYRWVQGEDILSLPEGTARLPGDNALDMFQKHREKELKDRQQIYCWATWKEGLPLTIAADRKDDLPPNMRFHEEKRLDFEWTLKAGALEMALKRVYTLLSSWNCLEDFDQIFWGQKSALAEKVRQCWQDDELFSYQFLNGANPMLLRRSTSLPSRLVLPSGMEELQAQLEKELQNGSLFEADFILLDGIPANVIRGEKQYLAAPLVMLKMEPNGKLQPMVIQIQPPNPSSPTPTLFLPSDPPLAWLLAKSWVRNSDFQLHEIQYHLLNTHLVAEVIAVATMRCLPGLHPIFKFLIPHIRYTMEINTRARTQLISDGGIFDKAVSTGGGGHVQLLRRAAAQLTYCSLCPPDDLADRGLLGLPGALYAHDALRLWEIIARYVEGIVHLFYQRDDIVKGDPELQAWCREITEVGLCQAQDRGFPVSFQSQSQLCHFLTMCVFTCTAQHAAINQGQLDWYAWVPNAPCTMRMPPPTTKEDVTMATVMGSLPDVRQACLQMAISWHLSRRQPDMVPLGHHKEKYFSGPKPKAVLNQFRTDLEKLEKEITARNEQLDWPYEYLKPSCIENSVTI
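Purified human 12hLO (150 nM final) in 25 mM Hepes, 0.01% Triton X-100, pH 7.0 was preincubated 15 min at room temperature with compound. Then 40 uM arachidonic acid was added, 30 min. Hydroperoxide was read by Fe-XO absorbance ratio 573/405 nm.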
ELG1 repair inh: qHTS screen for small molecules that inhibit ELG1-dependent DNA repair in human embryonic kidney (HEK293T) cells expressing luciferase-tagged ELG1 | actives 2.3% (n = 330,000) | Potency, µM (top dose mostly 46.1 µM), actives largely listed as inhibitors | AID 504467, 2011 | HEK293T ELG1-luciferase reporter, luminescence, 16 h; DNA damage induced by 5-fluorouridine; further: nearly all actives have a fitted effect of over 55% in size
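Quantitative HTS, concentration-response format. 2,000 cells/well co-treated with 5-fluorouridine and compound, 16 hr in 5% CO2 at 37 °C; ONE-Glo luminescence read after 30 min.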
RORg inh: qHTS for inhibitors of ROR gamma transcriptional activity | Nuclear receptor ROR-gamma (Mus musculus), P51450 | Drosophila S2 Gal4-RORgamma UAS-luciferase reporter, 20 h | Potency, µM (series often up to 53.6 µM), usual class: inhibitors | actives 5.4% (n = 310,000) | AID 2551, 2010; further: nearly all actives have a fitted effect of over 60% in size
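ROR gamma transcriptional activity was tracked as Gal4-UAS luciferase output in stably transfected Drosophila Schneider cells, with compound added 1 hr before 700 uM copper sulfate induction and a 20 hr ambient-temperature incubation.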
Hits are given with their value; 0 = inactive; ? = inconclusive; - = not tested or not shown; [ ] = remark or other dose. A selection: hits, their analogues and other compounds. The true share with any hit is near 15%. The call rests on the fitted dose curve; in most records, active means well fitted curve in the direction sought with a large enough effect; inconclusive means small, poorly fitted or top-dose-only effect, or another doubt; inactive means no such curve, though single readings can be large; an effect the other way counts as inactive or inconclusive.

SMILES | TDP1 cell CPT | VP16 counter | TDP1 cell noCPT | ALOX12 inh | ELG1 repair inh | RORg inh
O=C(CCCCl)NC(=S)Nc1cc(C(F)(F)F)ccc1N1CCOCC1 | ? | ? | 14.6µM | ? | 0 | 7.94µM
CCCn1nc(C(=O)Nc2cc(OCC)c(N3CCOCC3)cc2OCC)c2ccccc2c1=O | 16.4µM | - | 3.26µM | 0 | - | -
COC(=O)[C@@H]1Cc2nc[nH]c2CN1Cc1ccc(C(=O)O)cc1 | - | - | - | 0 | - | -
COC(=O)c1cc(NC(=O)CC2C(=O)OCCN2Cc2ccccc2)cc(C(=O)OC)c1 (centres undefined) | 0 | - | 0 | 0 | - | -
Cc1nn(-c2ccc(C(C)(C)C)cc2)c(C)c1[C@@H]1C=C[C@@H](NCc2ccco2)C1 | - | - | - | 0 | - | -
O=C(N/N=C/c1ccc([N+](=O)[O-])o1)C(=O)Nc1ccc(C(=O)O)cc1 | 0 | 0 | 0 | 0 | 0 | 0
COc1cc2c(cc1NC(=S)Nc1cccc(C(F)(F)F)c1)oc1ccccc12 | 23µM | ? | 29µM | ? | 0 | ?
COc1ccc(-n2nc(C(=O)NCC(=O)N3CCC(C)CC3)c3ccccc3c2=O)cc1Cl | ? | 0 | ? | 0 | ? | 0
Cc1cc(N2CCOCC2)nc2ccc(NC(=O)CCC(=O)N3CCN(c4ccccc4)CC3)cc12 | ? | 0 | ? | 0 | ? | 0
Cc1ccc(C)c(NC(=O)CSc2ncnc3ccccc23)c1 | - | - | - | 0 | - | -
CCOc1cc(C(=O)N(Cc2nc(-c3ccc(C)cc3)no2)C(C)C)cc(OCC)c1OCC | 16.4µM | - | ? | 0 | - | -
CCCCN1CC(Br)C(=O)NC1=O (centres undefined) | 15µM | - | 18µM | 0 | - | -
Cc1nc2ccccc2nc1N1CCCCC1 | ? | 0 | 0 | 0 | 0 | 0
Cc1ccc(C(=O)NCCn2c(C)cc3ccccc32)cc1C | 12µM | - | 10µM | ? | - | -
CC(C)(C)c1ccc(NC(=S)NCc2cccs2)cc1 | ? | 10µM | ? | 31.6µM | 0 | 7.08µM
CC(C)N1C(=O)N(c2cccc(Cl)c2)C(C)(O)CC1(C)C (centres undefined) | 0 | 0 | 0 | 0 | 0 | 7.9µM
C=CCCC(CN1CCSCC1)Oc1cc(CC)nc(C)n1 (centres undefined) | - | - | - | 0 | - | -
COc1ccc(Nc2nc3cc(Cl)c(Cl)cc3n3cnnc23)cc1Cl | ? | - | 13µM | 0 | - | -
CCOc1cc(N2CCOCC2)c(OCC)cc1NC(=O)COC(=O)c1ccc(OC)c([N+](=O)[O-])c1 | 14.6µM | - | 23.1µM | 0 | - | -
Cc1ccc(C2NC(=O)N(CC(=O)N3CCN(c4ccccc4)CC3)C3=C2C(=O)OC3)cc1 (centres undefined) | - | - | - | 0 | - | -
Cc1cccc(N2CCN(C(=O)c3ccc4c(c3)N(Cc3cccc(Cl)c3)C(=O)c3ccccc3S4=O)CC2)c1C (centres undefined) | 3.66µM | - | 5.17µM | 0 | - | -
C=CCNc1ncnc2c1ncn2[C@H]1CN(Cc2ccc(-c3ccccc3)cc2)C[C@@H](CO)O1 | 16µM | - | 23µM | 0 | - | -
C[C@@H]1CN([C@H](C)CO)S(=O)(=O)c2ccc(C#Cc3ccccc3)cc2O[C@H]1CN(C)C(=O)Nc1ccc2c(c1)OCO2 | 13µM | - | 16.4µM | 0 | - | -
CN(C)c1cc(N2CCCC(NC(=O)c3ccccn3)C2)ncn1 (centres undefined) | - | - | - | 0 | - | -
Cc1[nH]n2c(=O)c3c(nc2c1-c1ccc(Cl)cc1)CCC3 | 12µM | ? | 21µM | - | 0 | 2.2µM
SMILES | TDP1 cell CPT | VP16 counter | TDP1 cell noCPT | ALOX12 inh | ELG1 repair inh | RORg inh
COc1ccc2c(CN(C)c3ccccc3)cc(=O)oc2c1 | 29.1µM | 0 | ? | ? | 0 | 0
Cc1ccsc1CN(C)C(=O)Cn1c(=O)c2c(ncn2C2CCCC2)n(Cc2ccccc2)c1=O | - | - | - | 0 | - | -
Clc1nnc(N/N=C/c2ccccc2)c2ccccc12 | ? | ? | ? | 0 | ? | 10µM
Cc1ccc(S(=O)(=O)N2CCN(C(=O)CNc3ccc(C)cc3Br)CC2)cc1 | - | - | - | 0 | - | -
COc1ccc2sc(N(CCCN(C)C)C(=O)c3ccc(S(=O)(=O)N4CCCc5ccccc54)cc3)nc2c1 | ? | - | 16.4µM | ? | ? | -
Cc1nn(-c2ccccc2)c(Cl)c1/C=C1\C(=O)N(C)C(=S)N1C | ? | 0 | 15µM | 0 | ? | 0
CCOc1ccc(CNCCNC(=O)c2nonc2N)cc1 | 0 | 0 | ? | 0 | 0 | 0
CCOC(=O)/C=C/C(=O)Nc1cccc([N+](=O)[O-])c1 | 1.6µM | ? | 4.1µM | - | 0 | 0[10 µM]
C=C(C)Cn1c(SCCO)nc2c1c(=O)[nH]c(=O)n2C | - | - | - | 0 | - | -
COc1ccc(-c2nn(-c3ccccc3)cc2C2=NN(S(C)(=O)=O)C(c3ccccc3)C2)cc1 (centres undefined) | - | - | - | 0 | - | -
Cc1ccc2c(CN3CCN(C(=O)c4ccc(C)c(F)c4)CC3)cc(=O)oc2c1 | - | - | - | 0 | - | -
C=CCn1c(SCC(=O)N2CCc3ccccc3C2)nc2sc(C)cc2c1=O | ? | 0 | 26µM | 0 | ? | ?
CCN(CC)CC#CCC(C)(c1ccccc1)c1ccccc1 | ? | 0 | 16µM | 0 | 0 | 0
CCCCCC(=O)N/N=C(\C)c1ccc(NC(=O)c2ccco2)cc1 | 0 | 0 | 0 | 0 | ? | 0
CCOC(=O)c1cc(-c2ccccc2)n(CCC(=O)NCCc2ccc(OC)c(OC)c2)c1C | 20.6µM | - | 23.1µM | 0 | - | -
Cc1ccc2nc(-c3cccc(S(=O)(=O)N4CC(C)OC(C)C4)c3)cn2c1 (centres undefined) | ? | 0 | 15µM | 0 | 0 | 0
COc1ccc(NS(=O)(=O)c2cc(NC(=O)C3=NN(c4ccccc4)C(=O)CC3)ccc2OC)cc1 | ? | - | 0.184µM | 0 | ? | -
c1ccc(-c2ccccn2)nc1 | 0 | 0 | 0 | 0 | 0 | 0
N=C1C(c2nc3ccccc3s2)=C(O)CN1C1CCCCC1 | 0 | 0 | 0 | 0 | ? | 0
CCN1CCN(C(=O)CN(c2cccc(C)c2C)S(C)(=O)=O)CC1 | - | - | - | 0 | - | -
COCOCCn1cc(CN2CCS(=O)(=O)N(Cc3ccc(-c4cccc(N(C)C)c4)cc3)C(C(C)C)C2=O)nn1 (centres undefined) | 14.6µM | - | 20.6µM | ? | - | -
Cc1[nH]c2ccccc2c1C(=O)C(=O)Nc1ccc(F)c(Cl)c1 | - | - | - | 0 | - | -
O=C(Nc1ccc(S(=O)(=O)NCCc2ccccc2)cc1)c1ccncc1 | 18µM | 0 | ? | 0 | 0 | 0

Assay outcomes as filed in PubChem.
